Screens as filed in PubChem BioAssay.
Compounds with a hit are over-represented: about 1.2% of the library has one in this group of screens.
ASM inhibitor: Inhibitors of Secretory Acid Sphingomyelinase (S-ASM): qHTS | Sphingomyelin phosphodiesterase (Homo sapiens), P17405 | placental ASM, HMU-PC fluorogenic substrate, 60 min | Potency, µM (highest dose often 57.5 µM), for inactives: at the highest dose activity change, negative = inhibition, actives largely listed as inhibitors | 0.006% of 340,000 active; also: potency is read from the fitted curve at half-maximal effect
Target sequence (P17405 47-631 limits assumed): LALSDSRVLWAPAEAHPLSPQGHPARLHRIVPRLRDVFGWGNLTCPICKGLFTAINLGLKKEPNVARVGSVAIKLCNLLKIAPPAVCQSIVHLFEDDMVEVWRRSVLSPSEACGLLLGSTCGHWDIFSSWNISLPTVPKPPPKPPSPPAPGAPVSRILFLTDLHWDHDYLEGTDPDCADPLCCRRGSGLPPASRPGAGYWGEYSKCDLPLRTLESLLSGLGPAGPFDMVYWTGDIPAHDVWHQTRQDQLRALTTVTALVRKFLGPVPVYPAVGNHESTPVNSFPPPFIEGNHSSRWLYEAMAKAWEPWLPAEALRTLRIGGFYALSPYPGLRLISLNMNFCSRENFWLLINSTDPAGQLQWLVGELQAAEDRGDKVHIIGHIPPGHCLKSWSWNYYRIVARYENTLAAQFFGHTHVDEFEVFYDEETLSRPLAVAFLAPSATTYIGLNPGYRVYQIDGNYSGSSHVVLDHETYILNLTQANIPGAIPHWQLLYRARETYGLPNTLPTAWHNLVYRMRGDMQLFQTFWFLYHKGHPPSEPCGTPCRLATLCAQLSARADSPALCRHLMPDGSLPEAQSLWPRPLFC
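qHTS format. ASM enzyme prepared from human placenta hydrolyses the fluorogenic substrate HMU-PC0 (9 uM final) over 60 min at 37 °C after a 10 min compound preincubation.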
PTAP TSG101 blk: qHTS Assay for Iinhibitors of HIV-1 Budding by Blocking the Interaction of PTAP/TSG101. Potency, µM (titrated, usually from 115 µM), for the others: at the top dose activity change, negative = inhibition, hits mostly inhibitors. Fluorescence polarization, FITC-PTAP peptide / Tsg101 binding. Tumor susceptibility gene 101 protein (Homo sapiens), Q99816. AID 493005, 2010. 340,000 tested, under 10 active; active = well fitted inhibition curve with a large enough effect in the main read-out, with a control signal flat, not every such curve was filed as active; inconclusive = small, poorly fitted or top-dose-only effect, or effect the other way, or a change in a side signal; inactive = no such curve, though single readings can be large or run the other way; also: potency is read from the fitted curve at half-maximal effect; % of control where 0% means no effect
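Fluorescence anisotropy tracks displacement of a FITC-tagged PTAP peptide (50 nM) from the Tsg101 binding domain (10 uM), following a 20 min room-temperature incubation at pH 7.5.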
BRCA1 expr up: qHTS Assay to Identify Small Molecule Activators of BRCA1 Expression; MCF7-BRCA1-FFLuc reporter, luminescence, 48 h; response scale: scaled: vehicle 0%, 10 µM genistein 100%; Potency, µM (series often up to 46.1 µM), for inactives: at the highest dose activation, actives largely listed as activators; 1.1% of 380,000 active; AID 624202, 2012; also: potency is read from the fitted curve at half-maximal effect; nearly all actives have a fitted effect of over 80% in size
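Using MCF7 cells harboring a BRCA1 firefly luciferase reporter, plated 2 h before compound pinning, the screen measured luminescence after 48 h incubation. Responses were normalized to DMSO and 10 microM genistein, then fitted for concentration-effect.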
TSHR antagonist: Antagonists of the Thyroid Stimulating Hormone Receptor: HTS campaign | Thyrotropin receptor (Homo sapiens), P16473 | AID 504810, 2011 | 0.2% of 330,000 active | TSHR-expressing cells, TSH-stimulated cAMP HTRF, 2 h; stronger effect = lower value | activity change, negative = inhibition, % at 11.5 µM;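 active = activity change below a set negative limit, meaning inhibition stronger than a set level, cut at about -70% in these data; inconclusive = activity change between two set negative limits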; also: % is scaled to controls: 0 for no effect and ±100 for the full control effect
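Read-out is FRET at 665 nm (cryptate excitation 337 nm) from a cryptate-tagged anti-cAMP antibody, competed by cell cAMP against cAMP-d2. Compounds are tested on freshly harvested TSHR cells challenged with 4nM TSH (EC80) for 2 hours at 37 deg C.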
Apoferritin bind: qHTS Assay for Identification of Novel General Anesthetics; Ferritin light chain (Equus caballus), P02791; apoferritin/1-aminoanthracene competitive binding, fluorescence; Potency, µM (titrated, usually from 77.5 µM), without a hit: top-dose activity change, negative = displacement, usual class: inhibitors; 0.074% of 350,000 active; also: potency is read from the fitted curve at half-maximal effect; % is scaled to controls: 0 for no effect and ±100 for the full control effect; nearly all actives have a fitted effect of over 20% in size
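Probe: 1-aminoanthracene (50% saturated, PBS). Protein: horse-spleen apoferritin, 10 uM. Incubation: 10 min, room temperature. Detection: 380 nm excitation, 535 nm emission. Analysis: normalized response, four-parameter Hill.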
Active calls of the source: *; ? = inconclusive; / = no result given; [ ] = dose if it differs, or a comment. Unless noted, calls follow the shape of the dose curve; as a rule, active = well fitted curve in the direction sought with a large enough effect; inconclusive = small, poorly fitted or top-dose-only effect, or another doubt; inactive = no such curve, though single readings can be large; an effect the other way counts as inactive or inconclusive.

SMILES | ASM inhibitor | PTAP TSG101 blk | BRCA1 expr up | TSHR antagonist | Apoferritin bind
Cc1ccccc1-c1noc(C23CC4CC(CC(C4)C2)C3)n1 | -3% | -3% | 0%[1.84 µM] | -2 | ?
O=C(Cn1nnc(-c2ccc3c(c2)OCO3)n1)Nc1ccccc1C(=O)O | 5% | -2% | 11µM* | -10 | -1%
Cc1ccc(NC(=O)Nc2ccc3c(c2)CCC3)cc1 | 3% | -7% | 4µM* | 6 | -7%
O=C(Nc1cccc2ccccc12)c1ccc(F)cc1 | 3% | -2% | -20% | 0 | 8%
COc1cccc(CNc2ccc(F)c(Cl)c2)c1O | -2% | -1% | 73% | 5 | -13%
CC(C)(C)OC(=O)N/N=C/c1ccc(Br)cc1 | 3% | -1% | 3.5µM* | -2 | -8%
O=C(CCc1ccccc1)Nc1ccc2c(c1)OCO2 | 5% | 1% | 93% | 11 | -21%
Cc1ccc(-c2nc3ccc(Br)cn3c2Cc2cccc(F)c2)cc1 | / | / | 3.2µM* | / | /
COc1cc(Cl)ccc1OCc1cc(C(=O)N2C[C@H]3CC[C@H]2C3)no1 | 3% | / | 11µM* | 2 | -19%
CNc1nc(C)c(C(=O)OCc2ccccc2)s1 | 0% | -2% | 11µM* | -5 | -3%
O=C(Cc1c(F)cccc1Cl)Nc1nc2ccccc2s1 | -8% | -2% | 8.9µM* | -11 | ?
O=C(Nc1ccc2c(c1)OCO2)OCc1ccccc1 | 4% | -8% | 2.2µM* | -9 | ?
COc1cc(OC)c(NC(=O)c2c(N3CCCC3=O)c3cc(C)ccc3n2C)cc1Cl | / | / | / | / | -8%
CSCC[C@H](NC(=O)[C@H](CCCN=C(N)N)NC(=O)[C@@H]1CCCN1C(=O)[C@H](Cc1ccccc1)NC(=O)[C@H](C)NC(=O)[C@H](CC(C)C)NC(=O)[C@H](Cc1ccc(O)cc1)NC(=O)[C@H](CC(N)=O)NC(=O)[C@@H](N)CCSC)C(N)=O | / | / | / | / | -8%
Cc1noc(C)c1-c1ccc2ncnc(NCc3ccccc3Cl)c2c1 | / | / | / | / | -7%
N#CCC(=O)N/N=C\c1cc(Br)ccc1OC/C=C/c1ccccc1 | -14% | -5% | 8.9µM* | 0 | -5%
CCN(CC)C(=O)CSC(=Nc1ccccc1F)NC#N | 3% | 0% | 11µM* | -11 | -20%
COc1cc(NC(=O)CSc2nnc3c4ccccc4n(C)c3n2)cc(OC)c1OC | / | / | 0% | / | /
CCCOc1ccc(-c2nc(=S)[nH][nH]2)cc1 | 4% | -4% | 3.5µM* | -20 | 0%
COC(=O)c1c(-c2ccc(S(C)(=O)=O)cc2)sc2ccc(OC)cc12 | -12% | 0% | 4.5µM* | -7 | /
O=C(CNC(=O)c1ccc2ccccc2c1)NC1CCCCC1 | 1% | -1% | 18% | -14 | /
CC(C)(C)C(=O)Nc1nc2c(s1)CN(Cc1ccccc1)CC2 | 312% | 1% | 8.9µM* | -4 | -15%
CCN(C(=O)c1cccs1)c1nc(-c2ccc(OC)cc2)cs1 | -7% | -3% | 13µM* | 2 | -8%
CCOc1ccc(-c2cn3ccccc3n2)cc1[N+](=O)[O-] | -1% | -9% | 4µM* | -8 | -16%
COc1ccc(O)c(C(=O)CC(=O)c2ccncc2)c1 | 4% | -10% | 5.6µM* | / | /
SMILES | ASM inhibitor | PTAP TSG101 blk | BRCA1 expr up | TSHR antagonist | Apoferritin bind
Cc1ccc(CNC(=O)Cn2cc(S(=O)(=O)Cc3ccccc3F)c3ccccc32)cc1 | / | / | / | / | 3%
COc1cccc(C(=O)N/N=C(\C)CC(=O)Nc2ccc(N(C)C)cc2)c1 | 3% | -1% | -47% | 15 | 3%
O=C(Nc1cccc(C(F)(F)F)c1)Nc1cc(Cl)ccc1C(=O)O | / | / | / | / | -21%
O=Cc1ccc(CS)cc1 | / | / | 7% | / | /
CCn1c2ccccc2c2cc(/C=C3/C=Cc4ccccc43)ccc21 | / | / | -42% | / | /
COc1ccc(/C=C/C(=O)Nc2ccccc2C(F)(F)F)cc1 | 1% | -1% | 3.2µM* | 4 | 5%
CC1Cc2cc(-c3csc(NC(=O)Cc4cccs4)n3)ccc2N1S(C)(=O)=O (stereo not given) | -20% | 2% | -89% | -72* | 9%
CC(C)C(=O)Nc1cccc(NC(=O)c2cc3ccccc3o2)c1 | -6% | -6% | 10µM* | -5 | 2%
O=C(c1cc(COc2ccccc2)on1)N1CCCC(OCc2cccnc2)C1 (stereo not given) | 1% | / | 47% | -13 | -12%
S=C(NCc1ccco1)N1CCN(Cc2ccco2)CC1 | 2% | -3% | 3% | 9 | -8%
